Data reported in PubChem BioAssay (Tox21).
Inconclusive results are not listed. Active and inactive are the calls of the source. Unless noted, calls come from the whole dose curve; as a rule, active = well fitted curve in the direction sought with a large enough effect in the repeat runs; inconclusive = weak or mixed curves; inactive = no such curve, though single readings can be large; an effect the other way counts as inactive or inconclusive.

Legend:
[1] = A CellTox Green Cytotoxicity Assay to monitor cytotoxicity in HEK293 cells - 32 hour (AID 1224881); note: nearly all actives have a fitted effect of over 40% in size
Outline: (§1)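 HEK293 cells premixed with CellTox Green dye were seeded at 600 cells/well and left 5 h at 37 C/5% CO2 before pin transfer of 23 nL compound in DMSO. Fluorescence from dye bound to dead-cell DNA was read during 40 h treatment.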

[2] = A CellTox Green Cytotoxicity Assay to monitor cytotoxicity in HepG2 cells - 0 hour (AID 1224882); note: nearly all actives have a fitted effect of over 35% in size
Outline: (§2)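 HepG2 cells were seeded together with the CellTox Green dye at 600 cells/well, left 5 h at 37 C/5% CO2, then given compounds in DMSO. Fluorescence from dye bound to dead-cell DNA was read repeatedly over 40 h of treatment at 37 C.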

[3] = A CellTox Green Cytotoxicity Assay to monitor cytotoxicity in HepG2 cells - 32 hour (AID 1224883); note: nearly all actives have a fitted effect of over 50% in size
Outline: as §2

[4] = qHTS RealTime-Glo MT Cell Viability Assay in HepG2 cells - 16 hour (AID 1224885); note: nearly all actives have a fitted effect of over 50% in size
Outline: (§3)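 Tox21 10K library screened in qHTS format on HepG2 cells carrying RealTime-Glo reagents. Compounds were added after a 5 h preincubation, and the luminescent signal from continuous culture was measured repeatedly during 40 h treatment.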

[5] = qHTS RealTime-Glo MT Cell Viability Assay in HEK293 cells - 24 hour (AID 1224886); note: top concentration of the series differs between compounds; nearly all actives have a fitted effect of over 50% in size
Outline: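 Luminescence generated by NanoLuc from substrate produced by living HEK293 cells served as the viability signal. Each value reflects the reading at its stated time point during continuous 40 h compound exposure at 37 C.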

[6] = qHTS RealTime-Glo MT Cell Viability Assay in HEK293 cells - 8 hour (AID 1224887); note: top concentration of the series differs between compounds; nearly all actives have a fitted effect of over 50% in size
Outline: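 HEK293 cells mixed with RealTime-Glo reagents (NanoLuc plus cell-permeant prosubstrate) at 600 cells/well, preincubated 5 h at 37 C/5% CO2, then given 23 nL compound in DMSO. Nonlytic luminescence from viable cells was read at 0, 8, 16, 24, 32 and 40 h.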

[7] = A CellTox Green Cytotoxicity Assay to monitor cytotoxicity in HEK293 cells - 16 hour (AID 1224888); note: nearly all actives have a fitted effect of over 35% in size
Outline: as §1

[8] = qHTS RealTime-Glo MT Cell Viability Assay in HepG2 cells - 0 hour (AID 1224889); note: nearly all actives have a fitted effect of over 50% in size
Outline: as §3

[9] = A CellTox Green Cytotoxicity Assay to monitor cytotoxicity in HepG2 cells - 8 hour (AID 1224890); note: nearly all actives have a fitted effect of over 45% in size
Outline: as §2

[10] = qHTS assay to identify small molecule antagonists of the estrogen receptor alpha (ER-alpha) signaling pathway using the BG1 cell line in the presence of 0.1 nM 17-beta-estradiol - cell viability counter screen (AID 1259241); note: nearly all actives have a fitted effect of over 40% in size
Outline: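 VM7Luc4E2 cells (endogenous full-length ER-alpha, 4xERE-luciferase), cultured 5 days in charcoal-stripped serum, exposed to compounds with 0.1 nM 17beta-estradiol (final) for 22 hr at 37C. Viability read in same wells as live-cell protease fluorescence after 30 min.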

[11] = qHTS assay to identify small molecule antagonists of the androgen receptor (AR) signaling pathway using the MDA cell line in the presence of 0.5 nM R1881 - cell viability counter screen (AID 1259242); note: nearly all actives have a fitted effect of over 45% in size
Outline: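 MDA-kb2 cells (human breast carcinoma, stably carrying MMTV-luciferase reporter) were exposed to compounds with 0.5 nM R1881 (final) for 16 hr at 37C, 0% CO2; viability then read as live-cell protease fluorescence (CellTiter-Fluor, 30 min) in the same wells.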

[12] = biological target: Androgen receptor (Homo sapiens) (UniProt P10275); test: qHTS assay to identify small molecule antagonists of the androgen receptor (AR) signaling pathway using the MDA cell line in the presence of 0.5 nM R1881 (AID 1259243); note: nearly all actives have a fitted effect of over 50% in size
Chain of Androgen receptor (Homo sapiens) (P10275 whole entry, looked up): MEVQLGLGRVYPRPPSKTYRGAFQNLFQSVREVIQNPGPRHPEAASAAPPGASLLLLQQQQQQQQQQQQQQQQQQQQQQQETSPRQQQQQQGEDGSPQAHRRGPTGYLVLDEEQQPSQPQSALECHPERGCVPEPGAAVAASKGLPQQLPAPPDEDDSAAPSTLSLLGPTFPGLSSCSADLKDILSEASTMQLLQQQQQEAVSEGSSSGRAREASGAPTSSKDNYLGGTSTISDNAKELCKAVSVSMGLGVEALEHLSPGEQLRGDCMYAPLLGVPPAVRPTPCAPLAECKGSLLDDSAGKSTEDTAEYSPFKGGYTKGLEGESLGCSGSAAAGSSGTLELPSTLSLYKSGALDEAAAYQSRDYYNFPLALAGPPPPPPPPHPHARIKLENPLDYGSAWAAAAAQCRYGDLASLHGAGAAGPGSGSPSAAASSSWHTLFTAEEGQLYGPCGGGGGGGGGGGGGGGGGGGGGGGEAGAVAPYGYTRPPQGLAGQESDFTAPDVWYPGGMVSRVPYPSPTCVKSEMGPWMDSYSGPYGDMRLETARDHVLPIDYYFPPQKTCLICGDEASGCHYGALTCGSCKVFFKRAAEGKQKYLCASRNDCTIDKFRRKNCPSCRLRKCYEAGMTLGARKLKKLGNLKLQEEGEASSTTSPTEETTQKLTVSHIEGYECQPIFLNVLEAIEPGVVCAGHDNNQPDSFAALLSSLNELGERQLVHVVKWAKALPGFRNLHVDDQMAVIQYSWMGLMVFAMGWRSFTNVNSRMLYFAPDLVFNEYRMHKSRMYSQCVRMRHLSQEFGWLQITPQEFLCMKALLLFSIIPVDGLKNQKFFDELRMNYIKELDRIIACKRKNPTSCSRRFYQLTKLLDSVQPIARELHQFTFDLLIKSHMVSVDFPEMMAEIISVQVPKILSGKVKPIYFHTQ
Outline: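 MDA-kb2 human breast carcinoma cells carrying an MMTV-luciferase reporter (AR- and GR-responsive) were plated, rested 5 hr at 37C, dosed with compounds, then stimulated with 0.5 nM R1881 (final) for 16 hr; luminescence was read after ONE-Glo.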

[13] = biological target: Estrogen receptor (Homo sapiens) (UniProt P03372); test: qHTS assay to identify small molecule antagonists of the estrogen receptor alpha (ER-alpha) signaling pathway using the BG1 cell line in the presence of 0.1 nM 17-beta-estradiol (AID 1259244); note: nearly all actives have a fitted effect of over 50% in size
Chain of Estrogen receptor (Homo sapiens) (P03372 whole entry, looked up): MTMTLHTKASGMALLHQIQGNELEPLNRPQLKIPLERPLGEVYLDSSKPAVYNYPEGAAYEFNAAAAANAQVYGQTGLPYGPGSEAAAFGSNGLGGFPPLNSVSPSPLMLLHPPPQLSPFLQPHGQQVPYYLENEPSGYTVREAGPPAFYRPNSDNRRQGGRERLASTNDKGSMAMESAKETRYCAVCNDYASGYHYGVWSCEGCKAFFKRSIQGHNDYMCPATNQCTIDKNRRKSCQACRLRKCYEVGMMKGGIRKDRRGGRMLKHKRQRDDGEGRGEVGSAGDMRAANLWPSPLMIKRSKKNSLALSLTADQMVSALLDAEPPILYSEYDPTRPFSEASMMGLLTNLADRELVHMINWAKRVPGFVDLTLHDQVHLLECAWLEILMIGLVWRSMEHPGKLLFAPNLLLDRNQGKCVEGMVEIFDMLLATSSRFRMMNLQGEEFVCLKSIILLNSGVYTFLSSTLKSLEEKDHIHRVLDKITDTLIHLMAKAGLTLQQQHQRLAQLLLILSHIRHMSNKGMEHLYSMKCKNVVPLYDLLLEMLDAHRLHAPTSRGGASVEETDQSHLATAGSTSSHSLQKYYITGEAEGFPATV
Outline: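 VM7Luc4E2 cells (endogenous full-length ER-alpha, stable 4xERE-luciferase) were grown 5 days in phenol red-free medium with charcoal-stripped FBS, then exposed 22 h at 37C to compounds plus 0.1 nM (final) 17beta-estradiol; ONE-Glo luminescence read-out.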

[14] = qHTS assay to identify small molecule HDAC inhibitors (AID 1259364); note: top concentration of the series differs between compounds; nearly all actives have a fitted effect of over 45% in size
Outline: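 Wild-type HCT-116 cells were plated overnight, exposed to compounds for 2 h at 37 °C, then given HDAC-Glo class I/II luminogenic reagent for 30 min at room temperature before luminescence was read.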

[15] = qHTS assay to identify small molecule HDAC inhibitors - cell viability counter screen (AID 1259365)
Outline: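 Wild-type HCT-116 cells, 1,500/well, cultured overnight, then compound-treated 2 h at 37 C. Viability measured as ATP luminescence with CellTiter-Glo after 30 min at room temperature.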

[16] = qHTS assay to identify small molecule agonists of the sonic hedgehog signaling (Shh) pathway - cell viability counter screen (AID 1259366); note: nearly all actives have a fitted effect of over 50% in size
Outline: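 NIH/3T3-derived Gli1-Luc reporter cells, 2,000 per well, received compound after 4 h and were treated about 23 h at 37C. Viability measured in the same wells by CellTiter-Fluor fluorescence after 1 h.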

[17] = qHTS assay to identify small molecule antagonists of the sonic hedgehog signaling (Shh) pathway - cell viability counter screen (AID 1259367); note: nearly all actives have a fitted effect of over 55% in size
Outline: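 Using CellTiter-Fluor, viability of Gli1-Luc reporter 3T3 cells is read by fluorescence in the wells used for the Shh luciferase assay. Treatment lasts 23 hr with conditioned medium, then reagent 1 hr at 37C.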

[18] = qHTS assay to identify small molecule agonists of the sonic hedgehog signaling (Shh) pathway (AID 1259368; calls by dose curve; note: series mostly up to about 92 µM; nearly all actives have a fitted effect of over 15% in size)
Outline: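 NIH/3T3-derived 3T3Gli1-Luc cells carrying a stably integrated Gli1 response element–firefly luciferase reporter were plated, left 4 hr at 37 C, then given compounds in DMSO for 24 hr. Luminescence was read 30 min after adding luciferase reagent.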

[19] = A CellTox Green Cytotoxicity Assay to monitor cytotoxicity in HEK293 cells - 8 hour (AID 1224884); note: nearly all actives have a fitted effect of over 35% in size
Outline: as §1

[20] = qHTS assay to identify small molecule phospholipidosis (PLD) inducers (AID 1259344; active = well fitted curve in the direction sought with a large enough effect; an effect the other way counts as inactive or inconclusive)
Outline: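 Fluorescent phospholipid staining (LipidTOX Red) measured by automated microscopy in fixed HepG2 cells after 24 h treatment; nuclei counterstained with Hoechst 33342; amiodarone as reference inducer.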
% is set by controls: 0 for no effect and ±100 for the full control effect.

CC(C)(C)c1ccc(-c2ccc(C(C)(C)C)cc2)cc1
inactive: outcome [1] | Potency [2] | Potency [3] | outcome [4] | Potency [5] | Potency [6] | outcome [7] | Potency [8] | outcome [9] | outcome [10] | outcome [11] | Potency [12] | outcome [13] | Potency [14] | outcome [15] | Potency [16] | Potency [17] | outcome [18]

Cc1onc(-c2c(Cl)cccc2Cl)c1C(=O)Cl
inactive: outcome [1] | Potency [2] | outcome [19] | outcome [4] | Potency [5] | Potency [6] | outcome [7] | Potency [8] | outcome [9] | outcome [10] | outcome [11] | Potency [12] | outcome [13] | Potency [14] | outcome [15] | Potency [16] | Potency [17] | outcome [18]

NO
inactive: outcome [1] | Potency [2] | Potency [3] | outcome [19] | outcome [4] | Potency [6] | outcome [7] | Potency [8] | outcome [9] | outcome [10] | outcome [11] | Potency [14] | outcome [15] | Potency [17]

Cc1c(N)c(=O)n(-c2ccccc2)n1C
inactive: outcome [1] | Potency [2] | outcome [19] | outcome [4] | Potency [5] | Potency [6] | outcome [7] | Potency [8] | outcome [9] | outcome [10] | outcome [11] | outcome [20] | Potency [14] | outcome [15] | Potency [16] | Potency [17] | outcome [18]

CCCCOCCOC(=O)COc1cc(Cl)c(Cl)cc1Cl
inactive: outcome [1] | Potency [2] | outcome [19] | outcome [4] | Potency [5] | Potency [6] | outcome [7] | Potency [8] | outcome [9] | outcome [10] | outcome [11] | Potency [12] | outcome [13] | Potency [14] | outcome [15] | Potency [17] | outcome [18]

CC(=O)Oc1cccc(C)c1
inactive: outcome [1] | Potency [2] | Potency [3] | outcome [19] | outcome [4] | Potency [6] | outcome [7] | Potency [8] | outcome [9] | outcome [10] | outcome [11] | outcome [13] | Potency [14] | outcome [15] | Potency [16] | Potency [17] | outcome [18]

[K+]
inactive: outcome [1] | Potency [2] | Potency [3] | outcome [4] | Potency [5] | Potency [6] | outcome [7] | Potency [8] | outcome [9] | outcome [10] | outcome [11] | outcome [13] | Potency [14] | outcome [15] | Potency [16] | Potency [17] | outcome [18]

O=C(O)CCCC[P+](c1ccccc1)(c1ccccc1)c1ccccc1
inactive: outcome [1] | Potency [2] | outcome [19] | outcome [4] | Potency [5] | Potency [6] | outcome [7] | Potency [8] | outcome [9] | outcome [10] | outcome [11] | outcome [13] | Potency [14] | outcome [15] | Potency [16] | Potency [17] | outcome [18]

C[N+](C)(C)CCCCCCCCCC[N+](C)(C)C
inactive: outcome [1] | Potency [2] | outcome [19] | outcome [4] | Potency [5] | Potency [6] | outcome [7] | Potency [8] | outcome [9] | outcome [10] | outcome [11] | outcome [13] | outcome [20] | Potency [14] | outcome [15] | Potency [16] | Potency [17] | outcome [18]

CN(C)CCN(C)CCN(C)C
inactive: outcome [1] | Potency [2] | outcome [19] | outcome [4] | Potency [5] | Potency [6] | outcome [7] | Potency [8] | outcome [9] | outcome [10] | outcome [11] | outcome [13] | Potency [14] | outcome [15] | Potency [17] | outcome [18]

CC(C)C[C@@H](N)C(=O)O
inactive: cytotoxicity increase [1] -1.55% [at 15.8 µM] | cytotoxicity [2] -9.4% [at 15.8 µM] | cytotoxicity increase [3] -8.17% [at 15.8 µM] | cytotoxicity increase [19] -0.255% [at 15.8 µM] | activity change, negative = cytotoxic [4] 2.37% [at 15.8 µM] | activity change, negative = cytotoxicity [6] 7.72% [at 15.8 µM] | activity change, negative = cytotoxicity [8] 0.397% [at 15.8 µM] | cytotoxicity increase [9] -17.7% [at 15.8 µM] | activity change, negative = cytotoxicity [10] -0.157% [at 19 µM] | viability change, negative = cytotoxic [11] -2.1% [at 19 µM] | outcome [20] | activity change, negative = inhibition [14] 7.66% [at 19 µM] | activity change, negative = cytotoxicity [15] -1.99% [at 19 µM] | viability change, negative = cytotoxic [16] -2.88% [at 19 µM] | viability change, negative = cytotoxic [17] 1.81% [at 19 µM] | activity change [18] -0.808% [at 18.9 µM]

CCCc1nn(C)c2c(=O)[nH]c(-c3cc(S(=O)(=O)N4CCN(C)CC4)ccc3OCC)nc12
inactive: outcome [1] | Potency [2] | Potency [3] | outcome [19] | outcome [4] | Potency [6] | Potency [8] | outcome [9] | outcome [10] | outcome [11] | outcome [20] | Potency [14] | outcome [15] | Potency [16] | Potency [17] | outcome [18]

COc1cc2c(cc1OC)-c1cc3ccc(OC)c(OC)c3c[n+]1CC2
inactive: outcome [1] | Potency [2] | Potency [3] | outcome [19] | outcome [4] | Potency [6] | outcome [7] | Potency [8] | outcome [9] | outcome [10] | Potency [14] | outcome [15] | Potency [16] | Potency [17] | outcome [18]

C[N+]12CCC(CC1)C(OC(=O)C(O)(c1ccccc1)c1ccccc1)C2 (centres undefined)
inactive: outcome [1] | Potency [2] | Potency [3] | outcome [19] | outcome [4] | Potency [6] | outcome [7] | Potency [8] | outcome [9] | outcome [10] | outcome [11] | Potency [14] | outcome [15] | Potency [16] | Potency [17] | outcome [18]

C=COC(=O)C(C)(CC)CCC(C)C (centres undefined)
inactive: outcome [1] | Potency [2] | Potency [3] | outcome [19] | outcome [4] | Potency [6] | outcome [7] | Potency [8] | outcome [9] | outcome [10] | outcome [11] | outcome [13] | Potency [14] | outcome [15] | Potency [16] | Potency [17] | outcome [18]
